The text below walks through data of paper PMC5540273 (PLoS ONE, 2017).
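Note: KINOMEscan kinase panel screen.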

One assay relates to T1, PCTK3.
T1 construct: gene CDK18
To be noted: concentration: 1 μM, replicates: in singlicate; n = 1.
`CCn1c(-c2nonc2N)nc2c(C#CC(C)(C)O)nc(OC[C@H](N)c3ccccc3)cc21` [GSK943949]: the “%Inh” value amounted to 0%.

As for `COc1ccc(Nc2nccc(N3CCC(NC(=O)Nc4cccc(OC)c4)C3)n2)cc1` (stereo not shown) [GSK1379742], the “%Inh” value was determined as 21%.

With `O=C(Nc1cccc(Oc2ccc3nc(NC(=O)C4CC4)cn3n2)c1)c1ccccc1C(F)(F)F`, the “%Inh” value turned out to be 6%.

`Fc1ccc(-c2ncn(C3CCNCC3)c2-c2ccnc(Oc3ccc(-c4ccccc4)cc3)n2)cc1` [SB-245391]: the “%Inh” value is 2%.

Regarding `CC(=O)Nc1nc2cnc(Nc3cc(NC(=O)c4cccc(C5(C#N)CC5)c4Cl)ccc3C)nc2s1`, the “%Inh” value came to 0%.

Take `Clc1ccc(-c2nn3ncccc3c2-c2ccnc(Nc3ccc4c(c3)OCCO4)n2)cc1` [GW829116]: the “%Inh” value was found to be 0%.

`O=C(Nc1ccccc1F)NC1CCN(c2ccnc(Nc3ccc(F)cc3)n2)CC1` [GSK1379800]: the “%Inh” value is given as 0%.

As for `c1ccc(-c2cnc3nccnn23)cc1` [AH20685], the “%Inh” value was found to be 15%.

Turning to `COc1cc2c(cc1OCCN1CCNCC1)ncc1c3ccc(C#N)cc3[nH]c21`, the “%Inh” value is 0%.

For `COc1cccc(C2=C(Nc3ccc(Cl)c(C(=O)O)c3)C(=O)NC2=O)c1` [SB-390769], the “%Inh” value is 29%.

Take `O=C(O)C(F)(F)F.O=C(O)C(F)(F)F.O=c1[nH]ccc2nc(N[C@@H]3CCCNC3)nc(Nc3ccc(S(=O)(=O)N4CCOCC4)cc3)c12` [GSK2177277]: the “%Inh” value was 96.2%.

Consider `COc1cccc(NC(=O)NC2CCN(c3ccnc(Nc4cc(OC)c(OC)c(OC)c4)n3)C2)c1` (stereo not shown) [GSK1379763], for which the “%Inh” value came to 21%.

In the case of `O=c1[nH]cc(-c2ccc(N3CCOCC3)cc2)c2sc(-c3cn[nH]c3)cc12` [GSK2276055], the “%Inh” value came out at 15%.

For `Nc1ncc(-c2ccc3nccc(-c4ccncc4)c3c2)cc1S(=O)(=O)N1CCOCC1` [GSK1627798], the “%Inh” value was 26%.

On to `Cl.c1ccc(-c2ccc3c(Nc4ccc5[nH]ncc5c4)ccnc3c2)nc1` [GW440137], for which the “%Inh” value is 20%.

For `Cc1ccc(C)c(NC(=O)NC2CCN(c3ccnc(Nc4ccc(F)cc4)n3)C2)c1` (stereo not shown) [GSK1379720], the “%Inh” value was determined as 10%.

Regarding `Cl.Cl.NCC(NC(=O)c1cc(-c2ccccc2)c(-c2ccnc3[nH]ccc23)s1)c1ccccc1` (stereo not shown) [GSK1321561], the “%Inh” value is 0%.

For the compound `Cc1occc1-c1ncc(OC[C@@H](N)Cc2c[nH]c3ccccc23)cc1-c1ccc2[nH]nc(C)c2c1.O=C(O)C(F)(F)F` [GSK682037], the “%Inh” value was found to be 0%.

With `CN(c1ccc(NC(=O)Nc2cc(C(F)(F)F)ccc2F)cc1)c1ccnc(Nc2ccc(S(N)(=O)=O)cc2)n1` [GW809893], the “%Inh” value stood at 95.5%.

For the compound `CC(C)c1nc(-c2cccc(NS(=O)(=O)c3c(F)cccc3F)c2F)c(-c2ccnc(Nc3ccc(N4CCOCC4)nc3)n2)s1` [GSK2008607], the “%Inh” value is given as 100%.

As to `Cc1cccc(Nc2nc(N[C@H]3CCNC3)ncc2C(N)=O)c1.Cl` [GSK2197149], the “%Inh” value amounted to 34%.

As to `COc1cccc(C(=O)Nc2cccc(Oc3ccc4nc(NC(=O)C5CC5)cn4n3)c2)c1`, the “%Inh” value was 12%.

Consider `Cl.c1ccc(-c2ccc3c(Nc4ccc5[nH]ccc5c4)ccnc3c2)nc1` [GW440138], for which the “%Inh” value was 28%.

On to `CC(=O)N1CCN(c2ccc(Nc3nccc(-c4sc(C(C)C)nc4-c4cccc(NS(=O)(=O)c5cccc(Cl)c5)c4)n3)cn2)CC1` [GSK1660437], for which the “%Inh” value came to 100%.

As to `CCn1c(-c2nonc2N)nc2c(C#CC(C)(C)O)ncc(OCCCCN)c21.O=C(O)C(F)(F)F.O=C(O)C(F)(F)F` [GSK507274], the “%Inh” value came out at 0%.

Consider `O=C(Nc1cccc(-c2nn3ccccc3c2-c2ccnc(Nc3cccc(C(F)(F)F)c3)n2)c1)c1c(F)cccc1F` [GSK292658], for which the “%Inh” value amounted to 0%.

As to `O=C(NC1CCN(c2ccnc(Nc3ccc(F)cc3)n2)C1)c1cc2ccccc2s1` (stereo not shown) [GSK1379716], the “%Inh” value worked out at 32%.

Turning to `COc1cc(Nc2nccc(-c3c(-c4cccc(NC(=O)c5c(F)cccc5F)c4)nn4ncccc34)n2)cc(OC)c1OC` [GSK327238], the “%Inh” value came to 5%.

`COc1cccc(-c2ccc3c(NC(=O)C4CC4)n[nH]c3n2)c1` [SB-710903]: the “%Inh” value is listed as 30%.

Regarding `Cn1cc(-c2ccc3c(c2)CCN3C(=O)Cc2cccc(Cl)c2)c2c(N)ncnc21` [GSK2606590], the “%Inh” value was 7%.

For the next assay, the system named is PDGFRA. To be noted: concentration: 1 μM, replicates: in singlicate; n = 1.
For `FC(F)(F)c1ccc(/C=C/c2cncnc2Nc2ccc3[nH]c(Cc4ccccc4)nc3c2)cc1` [GW709199], the “%Inh” value came out at 0%.

With `COc1ccc(Nc2nccc(NCCNC(=O)c3cc4ccccc4s3)n2)cc1` [GSK1379896], the “%Inh” value was found to be 0%.

As for `Cl.Cl.NCC(NCc1ccc(-c2ccnc3[nH]ccc23)s1)c1ccccc1` (stereo not shown) [GSK1321565], the “%Inh” value turned out to be 5%.

For the compound `O=C(Nc1cccc(-c2nn3ncccc3c2-c2ccnc(Nc3ccccc3)n2)c1)c1c(F)cccc1F` [GSK198271], the “%Inh” value is given as 65%.

On to `Cn1cc(-c2ccc3c(c2)CCN3C(=O)Cc2cccc(F)c2)c2c(N)ncnc21` [GSK2603358], for which the “%Inh” value stood at 78%.

As for `Nc1ncc(-c2cccnc2)c2scc(-c3ccc4c(c3)CCN4C(=O)Cc3ccccc3)c12` [GSK683281], the “%Inh” value stood at 53%.

For `COC(=O)Nc1nc2cc(Oc3ccc(NC(=O)Nc4cc(C(F)(F)F)ccc4F)cn3)ccc2[nH]1.Cl.Cl` [GW681170], the “%Inh” value is on record as 94.7%.

In the case of `CCn1c(-c2nonc2N)nc2c(C#CC(C)(C)O)nc(OC[C@H](N)c3ccccc3)cc21` [GSK943949], the “%Inh” value is 11%.

For the compound `COc1ccc(Nc2nccc(N3CCC(NC(=O)Nc4cccc(OC)c4)C3)n2)cc1` (stereo not shown) [GSK1379742], the “%Inh” value came out at 0%.

With `O=C(Nc1cccc(Oc2ccc3nc(NC(=O)C4CC4)cn3n2)c1)c1ccccc1C(F)(F)F`, the “%Inh” value is recorded as 99.7%.

Consider `Fc1ccc(-c2ncn(C3CCNCC3)c2-c2ccnc(Oc3ccc(-c4ccccc4)cc3)n2)cc1` [SB-245391], for which the “%Inh” value was 23%.

`CC(=O)Nc1nc2cnc(Nc3cc(NC(=O)c4cccc(C5(C#N)CC5)c4Cl)ccc3C)nc2s1`: the “%Inh” value is 97.7%.

As for `Clc1ccc(-c2nn3ncccc3c2-c2ccnc(Nc3ccc4c(c3)OCCO4)n2)cc1` [GW829116], the “%Inh” value is given as 24%.

For the compound `O=C(Nc1ccccc1F)NC1CCN(c2ccnc(Nc3ccc(F)cc3)n2)CC1` [GSK1379800], the “%Inh” value worked out at 0%.

With `c1ccc(-c2cnc3nccnn23)cc1` [AH20685], the “%Inh” value amounted to 0%.

In the case of `COc1cc2c(cc1OCCN1CCNCC1)ncc1c3ccc(C#N)cc3[nH]c21`, the “%Inh” value turned out to be 96.4%.

For `COc1cccc(C2=C(Nc3ccc(Cl)c(C(=O)O)c3)C(=O)NC2=O)c1` [SB-390769], the “%Inh” value came to 0%.

`O=C(O)C(F)(F)F.O=C(O)C(F)(F)F.O=c1[nH]ccc2nc(N[C@@H]3CCCNC3)nc(Nc3ccc(S(=O)(=O)N4CCOCC4)cc3)c12` [GSK2177277]: the “%Inh” value was found to be 97.5%.

As to `COc1cccc(NC(=O)NC2CCN(c3ccnc(Nc4cc(OC)c(OC)c(OC)c4)n3)C2)c1` (stereo not shown) [GSK1379763], the “%Inh” value was determined as 28%.

For the compound `O=c1[nH]cc(-c2ccc(N3CCOCC3)cc2)c2sc(-c3cn[nH]c3)cc12` [GSK2276055], the “%Inh” value is on record as 32%.

Consider `Nc1ncc(-c2ccc3nccc(-c4ccncc4)c3c2)cc1S(=O)(=O)N1CCOCC1` [GSK1627798], for which the “%Inh” value stood at 0%.

`Cl.c1ccc(-c2ccc3c(Nc4ccc5[nH]ncc5c4)ccnc3c2)nc1` [GW440137]: the “%Inh” value is recorded as 90%.

Consider `Cc1ccc(C)c(NC(=O)NC2CCN(c3ccnc(Nc4ccc(F)cc4)n3)C2)c1` (stereo not shown) [GSK1379720], for which the “%Inh” value came to 0%.

As for `Cl.Cl.NCC(NC(=O)c1cc(-c2ccccc2)c(-c2ccnc3[nH]ccc23)s1)c1ccccc1` (stereo not shown) [GSK1321561], the “%Inh” value came out at 0%.

For the compound `Cc1occc1-c1ncc(OC[C@@H](N)Cc2c[nH]c3ccccc23)cc1-c1ccc2[nH]nc(C)c2c1.O=C(O)C(F)(F)F` [GSK682037], the “%Inh” value was 0%.

Consider `CN(c1ccc(NC(=O)Nc2cc(C(F)(F)F)ccc2F)cc1)c1ccnc(Nc2ccc(S(N)(=O)=O)cc2)n1` [GW809893], for which the “%Inh” value was found to be 96.1%.

As to `CC(C)c1nc(-c2cccc(NS(=O)(=O)c3c(F)cccc3F)c2F)c(-c2ccnc(Nc3ccc(N4CCOCC4)nc3)n2)s1` [GSK2008607], the “%Inh” value was 90%.

As to `Cc1cccc(Nc2nc(N[C@H]3CCNC3)ncc2C(N)=O)c1.Cl` [GSK2197149], the “%Inh” value worked out at 58%.

`COc1cccc(C(=O)Nc2cccc(Oc3ccc4nc(NC(=O)C5CC5)cn4n3)c2)c1`: the “%Inh” value worked out at 99.9%.

On to `Cl.c1ccc(-c2ccc3c(Nc4ccc5[nH]ccc5c4)ccnc3c2)nc1` [GW440138], for which the “%Inh” value is listed as 99.2%.

With `CC(=O)N1CCN(c2ccc(Nc3nccc(-c4sc(C(C)C)nc4-c4cccc(NS(=O)(=O)c5cccc(Cl)c5)c4)n3)cn2)CC1` [GSK1660437], the “%Inh” value was found to be 73%.

With `CCn1c(-c2nonc2N)nc2c(C#CC(C)(C)O)ncc(OCCCCN)c21.O=C(O)C(F)(F)F.O=C(O)C(F)(F)F` [GSK507274], the “%Inh” value is 0%.

Turning to `O=C(Nc1cccc(-c2nn3ccccc3c2-c2ccnc(Nc3cccc(C(F)(F)F)c3)n2)c1)c1c(F)cccc1F` [GSK292658], the “%Inh” value stood at 10%.

As to `O=C(NC1CCN(c2ccnc(Nc3ccc(F)cc3)n2)C1)c1cc2ccccc2s1` (stereo not shown) [GSK1379716], the “%Inh” value was found to be 0%.

`COc1cc(Nc2nccc(-c3c(-c4cccc(NC(=O)c5c(F)cccc5F)c4)nn4ncccc34)n2)cc(OC)c1OC` [GSK327238]: the “%Inh” value is 90.2%.

Regarding `COc1cccc(-c2ccc3c(NC(=O)C4CC4)n[nH]c3n2)c1` [SB-710903], the “%Inh” value was determined as 0%.

Regarding `Cn1cc(-c2ccc3c(c2)CCN3C(=O)Cc2cccc(Cl)c2)c2c(N)ncnc21` [GSK2606590], the “%Inh” value came to 84%.
